The values below come from PubChem BioAssay AID504652 (National Center for Advancing Translational Sciences (NCATS), 2011).

Values joined by “and” are separate entries in the source; they are usually repeats but may differ in a detail not shown here. Identical values can stand only once. In all, about 360,000 compounds went through this assay and about 11,000 (3.1%) were called active. The list comes from a sample in which actives are over-represented; it also holds similar structures and randomly drawn compounds. Unmarked numbers belong to inactive results. No stated cut-off is given here; in the data, active means activity change below about -30%; inactive means the rest.
On the % scale 0 is the no-effect control and ±100 the full control effect.

Sequence of D(1A) dopamine receptor (Homo sapiens) (P21728 whole entry, looked up): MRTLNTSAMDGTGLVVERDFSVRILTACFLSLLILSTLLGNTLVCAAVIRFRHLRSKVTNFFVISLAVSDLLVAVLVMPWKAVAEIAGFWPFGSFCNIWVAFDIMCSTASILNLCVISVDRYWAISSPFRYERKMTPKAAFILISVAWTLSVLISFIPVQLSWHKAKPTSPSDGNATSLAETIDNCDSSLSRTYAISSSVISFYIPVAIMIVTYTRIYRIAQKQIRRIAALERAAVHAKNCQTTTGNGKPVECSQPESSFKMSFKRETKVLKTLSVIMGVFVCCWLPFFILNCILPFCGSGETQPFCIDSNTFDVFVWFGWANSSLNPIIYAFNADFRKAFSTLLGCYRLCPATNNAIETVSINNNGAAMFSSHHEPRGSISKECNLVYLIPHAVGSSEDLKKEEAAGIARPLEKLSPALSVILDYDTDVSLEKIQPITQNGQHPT

This assay has as its target D(1A) dopamine receptor (Homo sapiens) (UniProt P21728). In words: Antagonist of Human D 1 Dopamine Receptor: qHTS. Particulars: HEK293 TREx D1 cells, calcium flux, dopamine EC80; at 10 µM; active compounds read low. The procedure, abridged:
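Cells carrying a force-coupled, tetracycline-inducible human D1 receptor report calcium flux. Each well gets a 10 s baseline, compound with 180 s monitoring, then an EC80 dopamine stimulus with a second 180 s kinetic read.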
In general terms: Quantitative high-throughput screening tests each substance at several concentrations.
For `Cc1ccc(C(=O)CC2(O)C(=O)N(CCc3ccccc3)c3ccc(Br)cc32)cc1` (configuration not stated), the activity change, negative = inhibition was 12.6%.
On to `CCCCCn1c(CCNC(=O)c2ccc(F)cc2)nc2ccccc21`, for which the activity change, negative = inhibition is -29.3%.
For the molecule `CCn1cc(C(=O)N(C)Cc2ccccc2)c(=O)c2cc(S(=O)(=O)N3CCCCCC3)ccc21`, the activity change, negative = inhibition is -14.7%.
The figure for `CCCCNc1ccc(-c2nc(-c3ccncc3)no2)cc1[N+](=O)[O-]` is 10.8%; for `Cc1ccc2c(c1)N(CC(=O)NCC1CCCO1)C(=O)CO2` (configuration not stated) it is -13.8%; for `CCCSc1nc2[nH]ncc2c(=O)[nH]1` it is -32.5% (active).
For `O=C(Cn1c(=O)n(Cc2ccccc2)c(=O)c2sc3ccccc3c21)Nc1ccccc1F`, the activity change, negative = inhibition was 0.434%.
On to `COc1cccc2[nH]c(C(=O)NCCc3ccccc3)cc12`, for which the activity change, negative = inhibition was -6.46%.
With `O=C(NCCCN1CCOCC1)c1ccc([N+](=O)[O-])cc1[N+](=O)[O-]`, the activity change, negative = inhibition is -7.86%.
On to `CCN(CCn1cccn1)Cc1nc(-c2ccc(C(=O)OC)cc2)no1`, for which the activity change, negative = inhibition was -44.5% (active).
As to `N#Cc1c(NC(=O)CCCl)sc2c1CCCCC2`, the activity change, negative = inhibition is -30.1% (active).
In the case of `CCCCN(CC)CCCNC(=O)Cn1ncc2c([nH]c3ccc(C)cc32)c1=O`, the activity change, negative = inhibition is 3.23%.
Regarding `CCOC(=O)CN(C)Cc1c[nH]c2ccccc12`, the activity change, negative = inhibition was 0.896%.
For the molecule `CCOC(=O)C1CCN(C(=O)C2CCN(S(=O)(=O)N3CCCC3)CC2)CC1`, the activity change, negative = inhibition is -2.4%.
Take `O=C(O)CCC(=O)N(Cc1ccccc1)Cc1ccccc1`: the activity change, negative = inhibition was -11.6%.
For the molecule `COC(=O)C1=CN(c2ccc(F)c(F)c2)C=C(C(=O)OC)C1c1ccc([N+](=O)[O-])cc1`, the activity change, negative = inhibition is 13.5%.
As to `Cc1ccccc1C(=O)Nc1nnc(S(=O)(=O)N(C)c2ccc(Cl)cc2)s1`, the activity change, negative = inhibition was -3.48%.
In the case of `COc1ccc(CNS(=O)(=O)c2cc3c4c(c2)CCN4C(=O)CC3)cc1`, the activity change, negative = inhibition was -7.89% and -23.2%.
The figure for `Cc1cc(C)n(Cc2cnc(N3CCOCC3)s2)n1` is -31% (active); for `Cc1ccc2cccc(NC(=O)C(C)Oc3ccc(C)c(C)c3)c2n1` (configuration not stated) it is -2.12%.
For `COc1ccccc1N1CCN(CCCNC(=O)c2cnn(-c3ccccc3Cl)c2C2CCN(C(=O)OC(C)(C)C)CC2)CC1`, the activity change, negative = inhibition was -8.92%.
In the case of `Cc1ccc2nc(CNC(=O)c3ccccc3)[nH]c2c1`, the activity change, negative = inhibition is 2.33%.
To `COc1cc(C(=O)OCC(=O)NC(C)CCc2ccccc2)cc(OC)c1OC` (configuration not stated) belongs 0.765%.
For the molecule `CCNS(=O)(=O)c1ccc(NC(=O)Nc2cccc(OC)c2)cc1`, the activity change, negative = inhibition was -47.6% (active).
For `COCCNS(=O)(=O)c1cc(-c2nn3c(C)nnc3c3ccccc23)ccc1C`, the activity change, negative = inhibition is -4.16%.
In the case of `COc1cccc(CNC(=O)Cc2csc(Nc3nc(=S)[nH]c4ccccc34)n2)c1`, the activity change, negative = inhibition is -0.499%.
The figure for `Cn1nnnc1SCCNCc1ccc(Cl)c(Cl)c1` is -61.6% (active); for `O=C(NC1CCCCC1)c1ccc(Cn2c(SCc3ccccc3)nc3cccnc32)cc1` it is -1.21%.
To `COc1ccc(OCCn2cc(C(=O)C3CCCCC3)c3ccccc32)cc1` belongs 10.3%; to `Cc1ccc2ccc3c(c2n1)NS(=O)(=O)c1ccccc1-3`, 8.65%; to `COc1cc(C(=O)Nc2ccc(OCc3cc(=O)n4cc(C)sc4n3)cc2)cc(OC)c1OC`, -16.6%.
The figure for `O=C(CSc1nnc(-c2c[nH]c3ccccc23)n1-c1ccc(F)cc1)NCc1ccco1` is 3.17%; for `COC(=O)c1cnn(-c2ccc(C(=O)Nc3ccc(OC(F)(F)F)cc3)cc2)c1N` it is -10.8%; for `Cc1ccc(S(=O)(=O)NCCC(=O)OCC(=O)N(C)c2ccccc2)cc1` it is -1.79%.
Take `CCOc1cccc(NC(=O)c2ccc(F)c(S(=O)(=O)N(CC)c3cccc(C)c3)c2)c1`: the activity change, negative = inhibition was 16.1%.
To `COc1ccc(C2Sc3ccccc3NC3=C2C(=O)c2ccccc23)c(OC)c1OC` (configuration not stated) belongs -5.17%.
On to `Cc1nc(N2CCOCC2)c2c(C(=O)NCc3cccc(Cl)c3)c(C)oc2n1`, for which the activity change, negative = inhibition is 6.25%.
For the molecule `COc1cc(Cl)c(S(=O)(=O)N2CCN(Cc3ccc4c(c3)OCO4)CC2)cc1Cl`, the activity change, negative = inhibition is 4.53%.
The figure for `Cc1nc(CNS(=O)(=O)c2ccc(Oc3ccccc3)cc2)cs1` is -42.6% (active); for `CCCCC(=O)Nc1nc(C)c(-c2csc(Nc3ccc(Cl)cc3)n2)s1` it is 103%; for `COCCCNC(=S)NC(=O)c1ccc([N+](=O)[O-])cc1` it is 5.38%.
Regarding `O=C(CC(c1cccs1)N1Cc2ccccc2C1=O)Nc1ccc(F)cc1F` (configuration not stated), the activity change, negative = inhibition is 4.94%.
With `CC(=O)[C@@]12O[C@@H]1C[C@H]1[C@@H]3CC[C@H]4C[C@@H](O)CC[C@]4(C)[C@H]3CC[C@@]12C`, the activity change, negative = inhibition was -34.5% (active).
On to `CCN1CCCC1CNC(=O)Cn1cnc2ccc(S(=O)(=O)N3CCC(C)CC3)cc2c1=O` (configuration not stated), for which the activity change, negative = inhibition was -45% (active).
Turning to `Cc1cccc(NC(=O)c2nc(S(=O)(=O)Cc3ccccc3)ncc2Cl)c1`, the activity change, negative = inhibition was -28.7%.
As for `CC(Sc1oc(-c2ccco2)nc1S(=O)(=O)c1ccc(Br)cc1)c1ccccc1` (configuration not stated), the activity change, negative = inhibition is 6.94%.
For `COc1ccc2cc(CNc3ccc(OC)c(OC)c3)c(=O)n(CC(=O)Nc3ccccc3F)c2c1`, the activity change, negative = inhibition is -14.2%.
With `COc1ccc(NC(=O)CCN2CCN(CCO)CC2)cc1`, the activity change, negative = inhibition was -14%.
Take `C#CCOCCOCCOCCNc1nc(N2CCN(C(=O)[C@H](Cc3ccc(O)cc3)n3cc(C(N)CC(C)C)nn3)CC2)nc(N2CCN(C(=O)[C@H](CCC(=O)O)n3cc(C(N)[C@H](C)CC)nn3)CC2)n1` (some centres not stated): the activity change, negative = inhibition is -5.53%.
Take `CCOc1ccc(NC(=O)c2c(NC(=O)Cc3ccccc3)sc3c2CCC(C)C3)cc1` (configuration not stated): the activity change, negative = inhibition is 11.2%.
As to `COc1ccc(CCNc2ncnc3c2cnn3-c2ccc(C)cc2)cc1`, the activity change, negative = inhibition is -63.8% (active).
Turning to `CC1CCN(c2ccc([N+](=O)[O-])c(SCCO)c2)CC1`, the activity change, negative = inhibition was -30.7% (active).
The figure for `Cc1ccc(OCCCCN2CCCCC2)c(Br)c1` is -23.4%.
For the molecule `Cc1ccc(C)c(S(=O)(=O)N2CCN(C(=O)Nc3ccccc3)CC2)c1`, the activity change, negative = inhibition was -15%.
As to `O=C(COc1ccc(Cl)cc1)Nc1ccc(-c2nc3cc(Cl)ccc3o2)c(O)c1`, the activity change, negative = inhibition is 3.9%.
To `CCN(CC)S(=O)(=O)c1ccc2c(c1)nc(CN(C)C(=O)Nc1ccc(Cl)cc1)n2C` belongs -30.4% (active).
For `COc1cccc(NC(=O)CN2C(=O)c3ccccc3Sc3ncccc32)c1`, the activity change, negative = inhibition is 5.53%.
